Assay [1] addresses Dual specificity protein kinase CLK3 (Homo sapiens) (UniProt P49761). As to conditions: at 1 µM.
Assay [2] addresses Dual specificity tyrosine-phosphorylation-regulated kinase 1A (Homo sapiens) (UniProt Q13627). Particulars: at 0.1 µM.
The target is the same in assay [3]. Particulars: at 1 µM.
The target of assay [4] is Dual specificity tyrosine-phosphorylation-regulated kinase 1B (Homo sapiens) (UniProt Q9Y463). Particulars: at 0.1 µM.
Assay [5] has the same target. Particulars: at 1 µM.
Assay [6] has as its target T1, Dual specificity tyrosine-phosphorylation-regulated kinase 2 (Homo sapiens) (UniProt Q92630).
T1 sequence (whole entry): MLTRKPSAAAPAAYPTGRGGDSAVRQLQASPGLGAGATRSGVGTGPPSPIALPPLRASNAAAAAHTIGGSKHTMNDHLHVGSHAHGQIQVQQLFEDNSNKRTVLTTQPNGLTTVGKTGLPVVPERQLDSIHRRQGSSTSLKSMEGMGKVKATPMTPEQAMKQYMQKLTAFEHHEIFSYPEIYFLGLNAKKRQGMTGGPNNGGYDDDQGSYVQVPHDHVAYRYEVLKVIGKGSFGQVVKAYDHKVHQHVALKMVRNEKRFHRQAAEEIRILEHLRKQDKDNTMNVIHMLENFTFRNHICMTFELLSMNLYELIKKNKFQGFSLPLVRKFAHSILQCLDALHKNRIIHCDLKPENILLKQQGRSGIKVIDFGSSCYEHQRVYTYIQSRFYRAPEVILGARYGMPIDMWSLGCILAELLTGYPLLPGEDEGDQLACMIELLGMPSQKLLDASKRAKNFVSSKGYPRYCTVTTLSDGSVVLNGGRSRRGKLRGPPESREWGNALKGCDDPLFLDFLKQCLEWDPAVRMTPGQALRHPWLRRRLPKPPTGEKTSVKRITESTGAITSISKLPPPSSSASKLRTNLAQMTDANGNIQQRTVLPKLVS
Particulars: at 0.1 µM.

The target of assay [7] is T1, Dual specificity tyrosine-phosphorylation-regulated kinase 2 (Homo sapiens). Particulars: at 1 µM.
Assay [8] has as its target Glycogen synthase kinase-3 alpha (Homo sapiens) (UniProt P49840). Particulars: at 0.1 µM.
Assay [9] has the same target. As to conditions: at 1 µM.
Assay [10] concerns the target Glycogen synthase kinase-3 beta (Homo sapiens) (UniProt P49841). Particulars: at 0.1 µM.
Assay [11] has the same target. As to conditions: at 1 µM.
Assay [12] concerns the target Homeodomain-interacting protein kinase 1 (Homo sapiens) (UniProt Q86Z02). As to conditions: at 0.1 µM.
The target is the same in assay [13]. As to conditions: at 1 µM.
Assay [14] has as its target T2, Homeodomain-interacting protein kinase 4 (Homo sapiens) (UniProt Q8NE63).
T2 sequence (whole entry): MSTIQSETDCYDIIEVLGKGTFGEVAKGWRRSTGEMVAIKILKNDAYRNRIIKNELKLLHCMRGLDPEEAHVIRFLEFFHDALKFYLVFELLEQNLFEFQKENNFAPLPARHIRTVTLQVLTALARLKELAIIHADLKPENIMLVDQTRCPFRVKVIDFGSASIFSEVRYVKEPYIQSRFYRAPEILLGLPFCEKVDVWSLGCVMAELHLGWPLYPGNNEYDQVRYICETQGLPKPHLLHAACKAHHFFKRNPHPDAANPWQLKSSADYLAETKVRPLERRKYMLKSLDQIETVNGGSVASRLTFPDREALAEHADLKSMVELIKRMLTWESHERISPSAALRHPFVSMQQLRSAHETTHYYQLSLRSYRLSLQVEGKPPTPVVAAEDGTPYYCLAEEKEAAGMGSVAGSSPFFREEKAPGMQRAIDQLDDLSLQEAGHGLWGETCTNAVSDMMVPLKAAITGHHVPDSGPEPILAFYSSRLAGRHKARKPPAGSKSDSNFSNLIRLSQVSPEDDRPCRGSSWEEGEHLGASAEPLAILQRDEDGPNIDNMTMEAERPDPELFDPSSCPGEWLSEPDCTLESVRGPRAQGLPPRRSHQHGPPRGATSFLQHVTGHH
As to conditions: at 0.1 µM.

Assay [15] deals with T2, Homeodomain-interacting protein kinase 4 (Homo sapiens). As to conditions: at 1 µM.
Assay [16] deals with Mitogen-activated protein kinase 9 (Homo sapiens) (UniProt P45984). Particulars: at 0.1 µM.
Mitogen-activated protein kinase 9 (Homo sapiens), sequence (P45984 whole entry, looked up): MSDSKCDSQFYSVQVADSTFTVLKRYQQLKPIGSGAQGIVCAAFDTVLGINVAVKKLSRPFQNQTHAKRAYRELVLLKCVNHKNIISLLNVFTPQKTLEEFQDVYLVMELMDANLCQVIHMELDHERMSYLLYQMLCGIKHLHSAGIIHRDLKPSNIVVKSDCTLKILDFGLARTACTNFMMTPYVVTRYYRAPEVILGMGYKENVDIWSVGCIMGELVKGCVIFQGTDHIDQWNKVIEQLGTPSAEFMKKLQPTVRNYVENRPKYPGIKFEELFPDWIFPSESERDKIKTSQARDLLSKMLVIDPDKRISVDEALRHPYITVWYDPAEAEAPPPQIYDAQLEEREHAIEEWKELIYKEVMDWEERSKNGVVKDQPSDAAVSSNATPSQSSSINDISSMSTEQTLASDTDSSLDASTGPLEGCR
The target is the same in assay [17]. As to conditions: at 1 µM.
Assay [18] addresses Mitogen-activated protein kinase 1 (Homo sapiens) (UniProt P28482). As to conditions: at 0.1 µM.
The target is the same in assay [19]. As to conditions: at 1 µM.
The target in assay [20] is Mitogen-activated protein kinase 3 (Homo sapiens) (UniProt P27361). Particulars: at 0.1 µM.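 Note: each value is a mean inhibition figure.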
Mitogen-activated protein kinase 3 (Homo sapiens), sequence (P27361 whole entry): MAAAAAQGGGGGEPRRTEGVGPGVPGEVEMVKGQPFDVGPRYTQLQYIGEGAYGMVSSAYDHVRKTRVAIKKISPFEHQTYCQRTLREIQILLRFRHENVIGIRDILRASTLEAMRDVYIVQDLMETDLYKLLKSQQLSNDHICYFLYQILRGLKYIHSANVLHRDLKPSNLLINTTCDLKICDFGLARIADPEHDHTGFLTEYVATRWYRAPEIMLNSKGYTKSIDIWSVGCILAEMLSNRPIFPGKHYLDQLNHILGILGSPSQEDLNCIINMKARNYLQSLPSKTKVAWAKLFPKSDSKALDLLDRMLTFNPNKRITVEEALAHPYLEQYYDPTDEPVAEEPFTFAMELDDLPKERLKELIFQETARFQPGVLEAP

Dual specificity protein kinase CLK3 (Homo sapiens), sequence (P49761 whole entry, looked up): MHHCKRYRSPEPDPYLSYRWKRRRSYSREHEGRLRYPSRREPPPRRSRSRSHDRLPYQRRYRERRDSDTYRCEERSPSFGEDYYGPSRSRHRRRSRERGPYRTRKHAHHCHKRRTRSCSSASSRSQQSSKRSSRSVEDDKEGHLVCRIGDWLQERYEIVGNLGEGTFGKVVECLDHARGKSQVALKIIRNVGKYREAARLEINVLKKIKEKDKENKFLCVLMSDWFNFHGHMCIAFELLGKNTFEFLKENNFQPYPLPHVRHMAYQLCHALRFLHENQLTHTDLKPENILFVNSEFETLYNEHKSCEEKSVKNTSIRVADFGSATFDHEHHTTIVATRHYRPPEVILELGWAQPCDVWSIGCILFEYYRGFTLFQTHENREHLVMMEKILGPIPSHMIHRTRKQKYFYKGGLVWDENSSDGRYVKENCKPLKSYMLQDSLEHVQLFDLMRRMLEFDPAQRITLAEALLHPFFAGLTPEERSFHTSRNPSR
Glycogen synthase kinase-3 alpha (Homo sapiens), sequence (P49840 2-483 limits assumed): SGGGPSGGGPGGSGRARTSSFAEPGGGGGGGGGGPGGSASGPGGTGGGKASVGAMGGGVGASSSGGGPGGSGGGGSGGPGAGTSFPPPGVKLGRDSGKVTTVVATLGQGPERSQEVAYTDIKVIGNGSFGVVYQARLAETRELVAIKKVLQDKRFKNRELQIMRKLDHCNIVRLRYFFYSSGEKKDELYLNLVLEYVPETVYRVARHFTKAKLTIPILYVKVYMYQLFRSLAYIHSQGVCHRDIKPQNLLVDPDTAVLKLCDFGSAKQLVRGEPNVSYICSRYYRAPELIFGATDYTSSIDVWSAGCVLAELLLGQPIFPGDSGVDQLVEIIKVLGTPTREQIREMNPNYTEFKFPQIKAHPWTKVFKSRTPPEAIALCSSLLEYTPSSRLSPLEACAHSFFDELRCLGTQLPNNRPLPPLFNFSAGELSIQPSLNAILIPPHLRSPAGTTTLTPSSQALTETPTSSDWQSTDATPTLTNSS
Homeodomain-interacting protein kinase 1 (Homo sapiens), sequence (Q86Z02 whole entry, looked up): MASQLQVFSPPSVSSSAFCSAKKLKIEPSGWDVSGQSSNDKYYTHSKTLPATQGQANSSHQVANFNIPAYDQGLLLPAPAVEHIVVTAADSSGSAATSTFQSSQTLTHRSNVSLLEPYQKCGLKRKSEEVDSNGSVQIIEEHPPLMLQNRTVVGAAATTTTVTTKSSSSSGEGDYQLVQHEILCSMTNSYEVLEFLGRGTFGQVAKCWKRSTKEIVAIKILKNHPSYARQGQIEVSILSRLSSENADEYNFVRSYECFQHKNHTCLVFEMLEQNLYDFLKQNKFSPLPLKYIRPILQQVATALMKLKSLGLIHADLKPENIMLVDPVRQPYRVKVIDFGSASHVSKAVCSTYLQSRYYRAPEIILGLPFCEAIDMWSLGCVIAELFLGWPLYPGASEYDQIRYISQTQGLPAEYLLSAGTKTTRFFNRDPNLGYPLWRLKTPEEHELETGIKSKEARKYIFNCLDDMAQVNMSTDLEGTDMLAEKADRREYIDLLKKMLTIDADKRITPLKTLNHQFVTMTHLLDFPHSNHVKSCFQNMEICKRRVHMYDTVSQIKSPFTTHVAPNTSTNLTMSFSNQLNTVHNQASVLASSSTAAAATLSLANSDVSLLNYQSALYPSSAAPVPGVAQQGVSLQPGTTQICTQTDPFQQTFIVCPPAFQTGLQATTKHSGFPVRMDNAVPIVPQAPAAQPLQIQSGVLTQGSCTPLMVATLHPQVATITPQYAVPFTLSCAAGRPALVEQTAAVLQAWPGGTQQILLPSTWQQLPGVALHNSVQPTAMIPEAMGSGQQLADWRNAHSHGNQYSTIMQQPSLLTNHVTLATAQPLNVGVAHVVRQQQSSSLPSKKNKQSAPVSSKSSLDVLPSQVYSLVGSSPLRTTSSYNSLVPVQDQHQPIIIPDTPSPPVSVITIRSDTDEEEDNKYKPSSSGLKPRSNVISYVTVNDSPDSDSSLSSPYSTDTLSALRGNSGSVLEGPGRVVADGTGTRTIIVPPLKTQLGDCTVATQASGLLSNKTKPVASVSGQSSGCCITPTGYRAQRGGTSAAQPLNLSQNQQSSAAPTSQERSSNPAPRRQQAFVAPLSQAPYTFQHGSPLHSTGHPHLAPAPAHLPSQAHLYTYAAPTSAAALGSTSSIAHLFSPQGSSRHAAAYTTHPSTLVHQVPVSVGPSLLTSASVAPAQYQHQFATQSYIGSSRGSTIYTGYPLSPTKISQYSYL
Mitogen-activated protein kinase 1 (Homo sapiens), sequence (P28482 whole entry): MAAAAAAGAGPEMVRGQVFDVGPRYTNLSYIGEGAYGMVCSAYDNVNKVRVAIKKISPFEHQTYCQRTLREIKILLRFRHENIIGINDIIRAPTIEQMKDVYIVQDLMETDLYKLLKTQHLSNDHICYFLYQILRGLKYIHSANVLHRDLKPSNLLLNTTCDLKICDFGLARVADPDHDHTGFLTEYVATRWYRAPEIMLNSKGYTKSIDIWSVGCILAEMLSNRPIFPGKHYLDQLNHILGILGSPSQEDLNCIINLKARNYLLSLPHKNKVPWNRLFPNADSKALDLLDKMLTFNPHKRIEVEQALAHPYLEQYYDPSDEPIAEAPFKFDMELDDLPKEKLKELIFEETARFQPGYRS
Dual specificity tyrosine-phosphorylation-regulated kinase 1B (Homo sapiens), sequence (Q9Y463 whole entry, looked up): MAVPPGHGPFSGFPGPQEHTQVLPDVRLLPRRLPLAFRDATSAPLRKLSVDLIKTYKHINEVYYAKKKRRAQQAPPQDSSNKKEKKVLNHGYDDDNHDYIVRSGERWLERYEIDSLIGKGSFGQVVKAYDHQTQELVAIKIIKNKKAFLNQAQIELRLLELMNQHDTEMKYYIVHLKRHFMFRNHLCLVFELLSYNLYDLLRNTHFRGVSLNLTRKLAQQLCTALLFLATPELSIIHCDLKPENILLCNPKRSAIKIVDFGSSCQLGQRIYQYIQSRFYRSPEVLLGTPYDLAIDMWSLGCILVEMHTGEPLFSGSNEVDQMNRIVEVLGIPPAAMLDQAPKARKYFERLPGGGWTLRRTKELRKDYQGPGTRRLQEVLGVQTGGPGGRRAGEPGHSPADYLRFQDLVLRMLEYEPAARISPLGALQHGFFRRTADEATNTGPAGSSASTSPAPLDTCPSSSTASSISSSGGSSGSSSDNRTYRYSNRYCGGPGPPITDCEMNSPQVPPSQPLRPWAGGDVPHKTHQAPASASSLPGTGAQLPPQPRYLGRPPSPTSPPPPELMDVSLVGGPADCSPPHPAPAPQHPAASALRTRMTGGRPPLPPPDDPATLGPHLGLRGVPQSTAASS
Glycogen synthase kinase-3 beta (Homo sapiens), sequence (P49841 whole entry, looked up): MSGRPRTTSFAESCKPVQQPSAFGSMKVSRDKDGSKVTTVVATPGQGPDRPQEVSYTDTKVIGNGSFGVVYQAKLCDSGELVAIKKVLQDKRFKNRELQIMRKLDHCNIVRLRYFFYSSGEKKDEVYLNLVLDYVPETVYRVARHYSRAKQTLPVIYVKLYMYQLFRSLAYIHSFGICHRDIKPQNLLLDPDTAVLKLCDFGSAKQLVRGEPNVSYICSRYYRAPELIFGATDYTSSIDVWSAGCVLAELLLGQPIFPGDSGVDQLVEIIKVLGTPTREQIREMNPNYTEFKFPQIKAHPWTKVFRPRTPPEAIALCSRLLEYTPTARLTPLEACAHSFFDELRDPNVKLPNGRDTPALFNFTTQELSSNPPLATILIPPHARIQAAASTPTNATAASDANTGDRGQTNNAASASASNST

A word on the inhibition: it is the drop in the measured response relative to a control, in per cent. In the case of `Fc1cccc(COc2ccc(Nc3ncnc4cc(-c5ccc[nH]5)sc34)cc2Cl)c1`, the inhibition was -1.03% in [1]; -2.81% in [2]; -0.45% in assay [3]; -3.77% in [4]; -3.25% in assay [5]; 1.57% in [6]. Besides, the inhibition in [7] was 1.07%; in assay [8], -2.13%; in assay [9] it was 2.99%; in assay [10], -2.64%; in assay [11] it was 1.92%; in assay [12] it was -5.52%. In addition, the inhibition is -2.5% in [13]; -1.95% in assay [14]; 2.7% in assay [15]; 2.73% in [16]; 3.15% in [17]; 3.5% in assay [18]. The inhibition in assay [19] worked out at 4.2%; in assay [20], 0.89%.
With `NC(=O)c1cccc(Nc2nccc(Nc3cccc4[nH]ncc34)n2)c1`, the inhibition was 8.54% in assay [1]; 3.35% in assay [2]; 22.1% in [3]; 5.54% in [4]; 28.3% in assay [5]; -1.74% in assay [6]. For the same compound, the inhibition in [7] came to 7.45%; in assay [8], 8.87%; in assay [9] it was 42.1%; in assay [10], 8.67%; in [11] it was 35%; in [12], 1.13%. Moreover, the inhibition in [13] was 7.88%; in assay [14] it was 3.21%; in assay [15], 21.2%; in assay [16], -6.25%; in assay [17], 4.55%; in assay [18] it was -3.75%. Besides, the inhibition is -0.34% in assay [19] and -3.05% in assay [20].
As for `CCn1c(-c2nonc2N)nc2c(C#CC(C)(C)O)nc(CN3CCCC3)cc21`, the inhibition is 0.53% in [1]; 1.08% in assay [2]; 2.47% in [3]; 0.74% in assay [4]; 2.39% in assay [5]; -1.68% in assay [6]. For the same compound, the inhibition is 0.64% in assay [7]; 5.1% in assay [8]; 21.6% in assay [9]; 4.97% in assay [10]; 18.9% in [11]; -1.35% in assay [12]. In addition, the inhibition in assay [13] was 2.58%; in assay [14], -1.44%; in [15], 0.75%; in assay [16] it was 0.67%; in [17], -2.07%; in [18] it was -1.09%. For the same compound, the inhibition in [19] is 0.12%; in assay [20], 0.51%.
Take `Nc1nc(-c2ccc3c(c2)C(=Cc2cc(Br)c(O)c(Br)c2)C(=O)N3)cs1`: the inhibition was 2.88% in [1]; 1.71% in assay [2]; 4.89% in assay [3]; 1.38% in [4]; 3.44% in [5]; -2.46% in [6]. For the same compound, the inhibition was -0.96% in assay [7]; 0.62% in assay [8]; 4.94% in [9]; 0.83% in assay [10]; 4.42% in assay [11]; -1.1% in [12]. Besides, the inhibition in assay [13] was 4.76%; in assay [14], 0.92%; in assay [15] it was 11.3%; in assay [16], -3.8%; in assay [17], -4.58%; in [18], -2.57%. In addition, the inhibition in assay [19] was -2.89%; in assay [20] it was -0.09%.
For the compound `Cc1cccc(-c2n[nH]cc2-c2ccc3ncccc3n2)n1`, the inhibition in [1] is -3.14%; in assay [2], 1.27%; in assay [3] it was 6.72%; in assay [4], -0.18%; in [5], 4.09%; in assay [6], 0.1%. In addition, the inhibition in assay [7] was 4.03%; in assay [8], 0.39%; in [9], 1.15%; in [10], -0.14%; in assay [11], 0.05%; in assay [12], -0.8%. Moreover, the inhibition in [13] is 6.4%; in assay [14] it was -0.32%; in assay [15] it was 0.37%; in assay [16], 1.26%; in assay [17], -0.31%; in assay [18] it was 0.39%. Moreover, the inhibition in assay [19] amounted to 1.2%; in assay [20], 3.13%.
In the case of `COc1ccc(-c2ccncc2)cc1C(N)=O`, the inhibition in assay [1] was 0.61%; in assay [2] it was 3.91%; in [3], 6.95%; in assay [4] it was -1.51%; in assay [5], 2.44%; in assay [6], 3.8%. In addition, the inhibition in assay [7] is 9.87%; in [8], 3%; in assay [9] it was 4.53%; in assay [10], 2.89%; in assay [11], 4.32%; in assay [12] it was -2.78%. Besides, the inhibition in assay [13] worked out at 3.84%; in assay [14] it was 0.07%; in assay [15], 4.19%; in [16] it was 4.22%; in assay [17], 5.45%; in assay [18] it was 5.23%. Also, the inhibition in [19] worked out at 6.46%; in [20], 3.61%.

Values taken from ChEMBL document CHEMBL1961873, “Compounds: GSK PKIS; Assays: Nanosyn kinase panel” (2012).
